# Screening data from PubChem BioAssay.
# The list is not random: actives were taken first. Their share in the collection is about 3.5%.
# FBW7 act – activators of human E3 ligase FBW7. AID 1259310. AlphaScreen FBW7–phospho-cyclin E peptide binding, activator screen. normalized activity (activation), % at 26.1 µM. actives 0.13% (n = 650,000); in the data active = normalized activity above about 1.9%;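 note: purified mutant Fbw7 with reduced substrate affinity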
# MITF inh – inhibitors of human MITF. O75030. AlphaScreen MITF homodimerization, bead proximity signal. inhibition, % at 2.6 µM. actives 0.91% (n = 650,000); in the data active = inhibition above about 50%
# TEAD-YAP inh – TEAD-YAP interaction inhibition; AID 1259422; HEK-TIYL cells, TEAD-Gal4/YAP UAS-luciferase luminescence; actives 1.4% (n = 640,000); inhibition, % at 9.12 µM; in the data active = inhibition above about 32%
# GPR151 activ – activates the human receptor GPR151; activation, % at 11.2 µM; AID 1508602; actives 1% (n = 650,000); PathHunter beta-arrestin GPR151 cells, luminescence; Q8TDV0; in the data active = activation above about 4.9%
# GPR151 conf act – human GPR151 activation, confirmation screen. shares compounds with GPR151 activ. GPR151 PathHunter beta-arrestin cells, luminescence, 90 min; % of EA-reagent control over plate median. activation, % at 11.2 µM. 6,700 tested, under 10 active. AID 1508609;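 active = mean percent activation across replicates above the confirmation screen cutoff of 4.91%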
# GPR119 counter – counter-screen for GPR151 activators: effect on human GPR119; shares compounds with GPR151 activ; GPR119 PathHunter beta-arrestin cells, luminescence, 90 min; 0 = compound-well median, 100 = enzyme-acceptor control; activation, % at 11.2 µM; actives 0.3% (n = 6,700); AID 1508611;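 active = mean percent activation in the counterscreen above 29.09%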;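 note: counterscreen on off-target GPR119 to flag nonselective hits from the GPR151 activator screen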
# Target sequence (Q8TDV5 whole entry, looked up): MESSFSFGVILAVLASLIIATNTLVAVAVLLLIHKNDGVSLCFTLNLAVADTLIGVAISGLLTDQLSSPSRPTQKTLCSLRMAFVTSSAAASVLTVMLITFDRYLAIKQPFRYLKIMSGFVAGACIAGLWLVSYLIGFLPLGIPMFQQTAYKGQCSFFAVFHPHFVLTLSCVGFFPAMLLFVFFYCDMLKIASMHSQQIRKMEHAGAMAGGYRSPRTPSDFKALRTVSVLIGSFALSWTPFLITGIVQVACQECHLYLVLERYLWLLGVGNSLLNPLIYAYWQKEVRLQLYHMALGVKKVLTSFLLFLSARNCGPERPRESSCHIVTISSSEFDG
# Hits are given with their value; – = inactive; · = no result given; ! = not confirmed by another sample.
SMILES,FBW7 act,MITF inh,TEAD-YAP inh,GPR151 activ,GPR151 conf act,GPR119 counter
O=C(Nc1c(F)cccc1F)N1CCn2cccc2C1c1ccccc1 (configuration not stated),–,–,–,11,–,–
O=C(CCl)N1CCCc2ccccc21,–,–,–,11,–,–
CSc1ccc(CN2CCN(C3CCN(Cc4ccccc4)CC3)CC2)cc1,–,–,–,–,·,·
Cc1ccc2ccc(C(Nc3ccccn3)c3ccc(C)c(C)c3)c(O)c2n1 (configuration not stated),–,–,–,–,·,·
NC(=O)c1ccsc1NC(=O)CSc1ccc(Cl)cc1,–,–,–,9.5,–,–
O=C(O)CN(Cc1ccc(Cl)cc1)S(=O)(=O)c1ccc(Cl)cc1,–,–,–,5.1,–,–
O=C(CCCCC(=O)Nc1ccc2c(c1)OCCO2)Nc1ccc2c(c1)OCCO2,–,–,–,5.1,–,–
N#C/C(=C\Nc1ccc(S(=O)(=O)NC(N)=O)cc1)c1nc(-c2ccc(F)cc2)cs1,–,–,–,–,·,·
CCNC(=S)N(CCC#N)c1ccc(C)c(C)c1,–,–,–,–,·,·
COc1ccc(-c2cc(=O)c3c(O)cc(OC)cc3o2)cc1,–,–,–,–,·,·
CC1(C)CC(=O)c2sc(NC(=O)COc3ccc(Cl)cc3)nc2C1,–,–,–,6.4,–,–
CCOc1ccccc1C1C(C#N)=C(N)Oc2cc(N(C)C)ccc21 (configuration not stated),–,–,–,–,·,·
Cc1ccc(-c2csc(C(C#N)=C3CCCCC3)n2)cc1,–,–,–,5.4,–,–
COC(=O)c1ccc(/C=N/NC(=O)c2cc3ccccc3cc2O)cc1,–,–,–,–,·,·
O=C(CCC1CCCN(C(=O)CC2CCCCC2)C1)N1CCN(c2ccccn2)CC1 (configuration not stated),–,–,–,–,·,·
Cc1c(-c2ccc(F)cc2)[n+](=O)c2c(n1[O-])CCCC2,–,–,–,–,·,·
CCc1c(C)nc2cc(-c3ccc(F)cc3)[nH]n2c1=O,–,–,–,–,·,·
CN(C)S(=O)(=O)c1cccc(C(=O)n2ncc(C#N)c2N)c1,–,–,–,5.3,–,–
Cc1cc(Nc2ccc(Oc3ccccc3)cc2)nc(-c2ccc(C(=O)NC3CC3)cc2)n1,–,–,–,–,·,·
CC(=O)N1c2ccccc2NC2=C(C(=O)CC(C)(C)C2)C1c1ccccn1 (configuration not stated),–,–,–,5.2,–,–
C=CCN1C(=O)CS/C1=N\NC(=O)c1ccccc1,–,–,–,18,–,–
Cc1ccccc1OCCCC(=O)Nc1nc(-c2ccccc2)cs1,–,–,–,7.1,–,–
Cc1nc(-c2cccs2)c(CCC(=O)Nc2ccc(Cl)cc2C)s1,–,–,–,–,·,·
Oc1ccccc1OCc1nc2ccccc2[nH]1,–,–,–,–,·,·
COc1ccc(S(=O)(=O)NCc2ccncc2)cc1OC,–,–,–,5.4,–,–
SMILES,FBW7 act,MITF inh,TEAD-YAP inh,GPR151 activ,GPR151 conf act,GPR119 counter
CCN1C(=O)C(CC(=O)Nc2ccc(OC)cc2)N(Cc2cccs2)C1=S (configuration not stated),–,–,–,5.9,–,–
CC1(C)Cc2nc3sc4c(SCC(=O)N5CCOCC5)ncnc4c3cc2CO1,–,–,–,5.9,–,–
NC(=O)NC1NC(=O)NC1=O (configuration not stated),–,–,–,5.7!,–,–
CCCN(CCC)CCNS(=O)(=O)c1ccc2c(c1)oc(=O)n2C,–,–,–,7.6,–,–
C=CCN1CCN(C(c2ccc(OC)cc2)c2nnnn2CCOC)CC1 (configuration not stated),–,–,–,–,·,·
O=C(NCCN1CCOCC1)c1ccc2nc(N3CCN(Cc4ccc5c(c4)OCO5)CC3)sc2c1,–,–,–,6.8,–,–
O/N=C1\CCCC\C1=C\c1ccco1,–,–,–,–,·,·
CC(=O)Nc1cccc(NC(=O)CSc2nnnn2-c2ccc3c(c2)OCO3)c1,–,–,–,5.6,–,–
CCC(C)(C)n1nnnc1C(c1ccc(C)cc1)N1CCN(Cc2cccnc2)CC1 (configuration not stated),–,–,–,6.4,–,–
O=C(c1ccco1)N1CCN(c2nccn3c(-c4cccc(F)c4)cnc23)CC1,–,–,–,–,·,·
O=C(CC(=O)N/N=C/c1ccc([N+](=O)[O-])cc1)N/N=C/c1ccc([N+](=O)[O-])cc1,–,–,–,–,·,·
CCOc1cc(C=O)ccc1OCCOc1ccccc1OC,–,–,–,11,–,–
COc1cc(Nc2nc(C)cc(NC3CC3)n2)cc(OC)c1OC,–,–,–,5.9,–,–
O=C(COc1ccccc1)N1C(=O)c2ccccc2S1(=O)=O,–,–,–,5.2,–,–
Cc1ccc2sc(-c3ccc(NS(C)(=O)=O)cc3)nc2c1,–,–,–,–,·,·
CCC(CO)NC(=O)C(=O)Nc1cccc(Cl)c1Cl (configuration not stated),–,–,–,–,·,·
COC(=O)c1ccc(C(=S)NCC2(N3CCOCC3)CCCCC2)cc1,–,–,–,–,·,·
Cc1ccc(NC(=O)c2ccc(Cl)cc2)cc1,–,–,–,–,·,·
Cc1ccc(-c2ncn(-c3ccc(Nc4ncc5ccc(Br)cc5n4)cc3)n2)cn1,–,–,–,–,·,·
Cc1sc2nc(Cc3ccccc3)n(C3CCN(CC(N)=O)CC3)c(=O)c2c1C,–,–,–,6.1,–,–
COc1ccc(S(=O)(=O)N2CCCCC2C(=O)O)cc1OC (configuration not stated),–,–,–,–,·,·
O=S1(=O)c2cccc3cccc(c23)N1Cc1cccc(Br)c1,–,–,–,–,·,·
Cc1nc2sccn2c1CN1CCCC(CO)(Cc2cccc(Cl)c2)C1 (configuration not stated),–,–,42,5.0,–,–
CCOC(=O)c1sc(C)c(C(=O)NC2CCCCC2)c1N,–,–,–,–,·,·
CC(C)Oc1cc(S(=O)(=O)N2CCCCC2)ccc1N,–,–,–,9.9,–,–
N#Cc1cccc(OCc2ccccc2Cl)c1,–,–,–,–,·,·
O=C(CCCC(=O)OCC(=O)c1ccc(Cl)c([N+](=O)[O-])c1)Nc1ccccc1Cl,–,–,–,5.1,–,–
